# Measurements published in the supplement of paper PMC10127200.
# Structures can show the parent of a compound that is named as a salt.
# What was measured:
# Assay in all cases: Euclidean distance of Cell Painting phenotypic profile (signed KS, 77 features) to DMSO centroid (dimensionless distance); 5 or 10 uM (library dependent); higher = stronger phenotypic change vs DMSO (phenoactivity)
# Details in all cases: 48 h
# [1] = test system: 786-O
# In short: (§1)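 Phenoactivity is defined as the Euclidean distance from a compound profile to the median vehicle profile. Each profile comprised 77 Harmony features, scored as signed Kolmogorov-Smirnov statistics versus same-plate vehicle wells, then plate-position corrected, correlation-weighted and replicate-averaged at the top dose. Five cancer lines and one healthy fibroblast line were exposed to library compounds for 48 h at 10 or 5 uM (0.1% DMSO final).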
# [2] = test system: A549
# In short: as §1
# [3] = test system: DU145
# In short: as §1
# [4] = test system: FB
# In short: as §1
# [5] = test system: HEPG2
# In short: as §1
# [6] = test system: OVCAR4
# In short: as §1
Compound,Euclidean distance [1],Euclidean distance [2],Euclidean distance [3],Euclidean distance [4],Euclidean distance [5],Euclidean distance [6]
CCc1cc(C(N)=S)ccn1 [Ethionamide],1.19,0.608,1.03,0.853,2.13,1.4
NCC[C@H](O)C(=O)N[C@@H]1C[C@H](N)[C@@H](O[C@H]2O[C@H](CN)[C@@H](O)[C@H](O)[C@H]2O)[C@H](O)[C@H]1O[C@H]1O[C@H](CO)[C@@H](O)[C@H](N)[C@H]1O [Amikacin disulfate],1.64,0.597,0.666,0.868,0.695,0.989
CNC(=O)CN1CCC(Oc2cc3c(Nc4cccc(Cl)c4F)ncnc3cc2OC)CC1 [Sapitinib (AZD8931)],1.67,3.03,2.21,2.79,1.18,3.03
c1ccc2c(Oc3nc(Nc4ccc(N5CCOCC5)cc4)c4ncn(C5CCCCC5)c4n3)cccc2c1 [Purmorphamine],1.93,1.81,0.922,0.758,1.17,1.94
CC(=O)O[C@H]1C[C@@H]2CC[C@@H]3[C@H](CC[C@@]4(C)[C@H]3C[C@H]([N+]3(C)CCCCC3)[C@@H]4OC(C)=O)[C@@]2(C)C[C@@H]1N1CCCCC1 [Vecuronium Bromide],1.85,1.53,1.34,1.07,0.966,1.28
O=C(O[C@@H]1Cc2c(O)cc(O)cc2O[C@@H]1c1ccc(O)c(O)c1)c1cc(O)c(O)c(O)c1 [(-)-Epicatechin gallate],1.61,0.725,1.16,1.3,0.724,0.782
C[C@@H](CN1CC(=O)NC(=O)C1)N1CC(=O)NC(=O)C1 [Dexrazoxane HCl (ICRF-187. ADR-529)],1.38,1.71,1.21,1.96,1.47,1.89
COC(=O)Nc1nc2cc([S+]([O-])c3ccccc3)ccc2[nH]1 (stereo unspecified) [Oxfendazole],1.09,0.692,1.08,0.801,1.42,1.12
COc1cc2ncnc(Nc3ccc(F)c(Cl)c3)c2cc1NC(=O)/C=C/CN1CCCCC1,3.46,4.69,2.82,2.17,1.47,2.05
CN1CCN(c2cc3c(cc2F)c(=O)c(C(=O)O)cn3-c2ccc(F)cc2)CC1 [Difloxacin hydrochloride],1.51,0.685,0.906,1.1,0.824,1.17
CCCCc1nc(C)c(CC(=S)N(C)C)c(=O)n1Cc1ccc(-c2ccccc2-c2nnn[nH]2)cc1 [Fimasartan],0.829,0.807,0.902,0.862,0.679,0.989
CC(COc1ccccc1)NC(C)C(O)c1ccc(O)cc1 (stereo unspecified) [Isoxsuprine hydrochloride],1.44,0.704,0.854,1.28,0.54,1.1
CC(C)CCNc1ncccc1C(=O)N1CCN(Cc2ccccc2)CC1,0.757,0.542,0.821,0.894,0.864,0.631
CO/N=C(\C(=O)N[C@@H]1C(=O)N2C(C(=O)O)=C(COC(C)=O)CS[C@H]12)c1csc(N)n1 [Cefotaxime sodium],1.09,0.485,0.877,0.644,0.409,0.706
COc1cccc(C=NCCN=Cc2cccc(OC)c2[O-])c1[O-].[Cl-].[Mn+3],1.28,0.596,0.577,0.887,2.11,1.14
Cc1ccc(NC(=O)c2ccc(CN3CCN(C)CC3)cc2)cc1Nc1nc(-c2cccnc2)cs1 [Masitinib (AB1010)],2.6,2.76,2.65,3.16,2.4,2.08
CC(C)C(=O)OCC(=O)[C@@]12O[C@H](C3CCCCC3)O[C@@H]1C[C@H]1[C@@H]3CCC4=CC(=O)C=C[C@]4(C)[C@H]3[C@@H](O)C[C@@]12C [Ciclesonide],1.71,2.49,2.88,2.36,2.25,2.09
O=C(Nc1ccccc1)c1cc([N+](=O)[O-])ccc1Cl,0.848,0.897,0.645,1.15,0.832,1.2
Cc1cn(-c2cc(NC(=O)c3ccc(C)c(Nc4nccc(-c5cccnc5)n4)c3)cc(C(F)(F)F)c2)cn1 [Nilotinib (AMN-107)],2.33,3.94,3.46,2.13,1.09,1.8
COc1cc2c(cc1OC)C(=O)C(CC1CCN(Cc3ccccc3)CC1)C2 (stereo unspecified) [Donepezil],0.813,1.25,0.73,0.785,1.27,1.27
Cc1ccccc1N1CCN(CCc2nnc3n2CCCC3)CC1 [Dapiprazole Hydrochloride],1.23,0.715,0.81,0.786,1.09,1.17
C[C@@H](C(=O)Nc1ccc(Cl)cc1)C1CCC(c2ccnc3ccc(F)cc23)CC1 (stereo partly specified),1.84,2.05,1.38,1.29,1.93,1.69
C/C=C\c1ccc(OC)cc1 [cis-Anethole],0.571,0.784,0.864,0.765,0.671,1.2
CCC1(c2c[nH]cn2)Cc2ccccc2C1 [Atipamezole],0.467,0.642,0.626,0.848,0.484,0.675
O=c1[nH]c(=O)n([C@H]2C[C@H](O)[C@@H](CO)O2)cc1F [Floxuridine],1.86,3,2.5,1.73,2.61,2.71
Cc1cc(N2CCOCC2)ccc1Nc1nc(NC2CCCCC2)c2[nH]cnc2n1,1.79,2.73,1.25,1.29,1.78,1.73
